Reference: the OligoGym collection

Molecular target: RWDD2B
Assay: pooled miR-30 sensor sort-seq; sequence = guide strand
Settings: shRNA

TTCCACACAAACAACACCAGGT was tested. Which sensor-assay potency score (higher = more potent) did it give?
Its sensor-assay potency score (higher = more potent) is 0.95.

Which sensor-assay potency score (higher = more potent) does the source give for TAGAATATTCTTTCTTTTGCAT here?
The sensor-assay potency score (higher = more potent) was 0.0563.

Which sensor-assay potency score (higher = more potent) does the source give for TCAGTATACAAACATCTCCATG here?
Its sensor-assay potency score (higher = more potent) is -1.45.

Which sensor-assay potency score (higher = more potent) does the source give for TCCATTAACACTGAACACTTTT here?
Its sensor-assay potency score (higher = more potent) is -0.901.

Which sensor-assay potency score (higher = more potent) does the source give for TTCAGTATACAAACATCTCCAT here?
The sensor-assay potency score (higher = more potent) was 0.0635.

For TCAACTGACTGGACTGTGCTTC, which sensor-assay potency score (higher = more potent) is on record?
The sensor-assay potency score (higher = more potent) was 0.407.

TTGATAGTAAAGTAGACTTTTG was tested. Which sensor-assay potency score (higher = more potent) did it give?
Its sensor-assay potency score (higher = more potent) is -1.18.

For TTTCAGTTCTGCTACAGCCAGC, which sensor-assay potency score (higher = more potent) is on record?
Its sensor-assay potency score (higher = more potent) is -0.902.

For TCTTCTTTTCAATACAATCTTT, which sensor-assay potency score (higher = more potent) is on record?
The sensor-assay potency score (higher = more potent) was -0.675.

For TTGGACATGTGTAAGTTTCTTG, which sensor-assay potency score (higher = more potent) is on record?
Its sensor-assay potency score (higher = more potent) is 0.645.

With TTTTTCGTCAGATACATCCAGG as the sequence, how does the sensor-assay potency score (higher = more potent) read?
Its sensor-assay potency score (higher = more potent) is -0.29.

Which sensor-assay potency score (higher = more potent) does the source give for TAACACTGAACACTTTTTCTTC here?
The sensor-assay potency score (higher = more potent) was -0.298.

Molecular target: RXFP4
Assay: as above
Settings: shRNA

How did the sensor-assay potency score (higher = more potent) turn out when TTGCTTGCGACCCACCGCCTGC was run?
The sensor-assay potency score (higher = more potent) was -0.81.

With TCAGGAGACAGTACAGCACAGG as the sequence, how does the sensor-assay potency score (higher = more potent) read?
Its sensor-assay potency score (higher = more potent) is -0.981.

Which sensor-assay potency score (higher = more potent) does the source give for AGGAATTTGACAGGCATCGGAG here?
Its sensor-assay potency score (higher = more potent) is -1.05.

With TTGAAGACGAAGGTGTCTGAAG as the sequence, how does the sensor-assay potency score (higher = more potent) read?
Its sensor-assay potency score (higher = more potent) is -0.402.

For TAGAAGGGCGGCTCTCCCGGGG, which sensor-assay potency score (higher = more potent) is on record?
The sensor-assay potency score (higher = more potent) was -0.734.

TCTTGCAGAGGGCACCTCCGAA was tested. Which sensor-assay potency score (higher = more potent) did it give?
Its sensor-assay potency score (higher = more potent) is -1.29.

For TAGACGTTGAGGACAGTGGCCG, which sensor-assay potency score (higher = more potent) is on record?
Its sensor-assay potency score (higher = more potent) is 0.159.

For TACAGCACAGGGTTGAGGCAGC, which sensor-assay potency score (higher = more potent) is on record?
The sensor-assay potency score (higher = more potent) was -0.483.

Which sensor-assay potency score (higher = more potent) does the source give for TAGCTGGTGGTGATGACGCCCA here?
Its sensor-assay potency score (higher = more potent) is -0.885.

For AACTTCACCAGGACACCCCAGA, which sensor-assay potency score (higher = more potent) is on record?
The sensor-assay potency score (higher = more potent) was -1.12.

TAGGAATTTGACAGGCATCGGA was tested. Which sensor-assay potency score (higher = more potent) did it give?
Its sensor-assay potency score (higher = more potent) is 0.2.

With TAGCGAGCAACGCTCAGCGCTG as the sequence, how does the sensor-assay potency score (higher = more potent) read?
The sensor-assay potency score (higher = more potent) was -1.3.

Molecular target: RYK
Assay: as above
Settings: shRNA

Which sensor-assay potency score (higher = more potent) does the source give for TAACTGTTTTGACAAATGCTTG here?
Its sensor-assay potency score (higher = more potent) is -1.47.

TTGTAGCACATTTTCCTTCGTT was tested. Which sensor-assay potency score (higher = more potent) did it give?
Its sensor-assay potency score (higher = more potent) is 0.000719.

For TTGTCTGTGATCTTAACTTGAA, which sensor-assay potency score (higher = more potent) is on record?
The sensor-assay potency score (higher = more potent) was -0.554.

With TTGAAGACAAACCATTTCCCAG as the sequence, how does the sensor-assay potency score (higher = more potent) read?
Its sensor-assay potency score (higher = more potent) is -0.946.

For TTTTCATCTATTAAAATCCCAT, which sensor-assay potency score (higher = more potent) is on record?
The sensor-assay potency score (higher = more potent) was -0.695.

For TTTCATACTATGAAGGTGCAAA, which sensor-assay potency score (higher = more potent) is on record?
The sensor-assay potency score (higher = more potent) was -0.131.

TTACTGCACAACAAACCCCTAC was tested. Which sensor-assay potency score (higher = more potent) did it give?
Its sensor-assay potency score (higher = more potent) is -0.546.

With TATTCGGTAACCATCTTTCAGG as the sequence, how does the sensor-assay potency score (higher = more potent) read?
The sensor-assay potency score (higher = more potent) was -0.693.

Which sensor-assay potency score (higher = more potent) does the source give for TATTGCTATATCCTTCACCTTG here?
Its sensor-assay potency score (higher = more potent) is -0.912.

How did the sensor-assay potency score (higher = more potent) turn out when TTTAGAGTTATCCTCTCTCTGG was run?
Its sensor-assay potency score (higher = more potent) is -0.8.

TTTTTGTAGCACATTTTCCTTC was tested. Which sensor-assay potency score (higher = more potent) did it give?
The sensor-assay potency score (higher = more potent) was -0.15.

With TTGTATTATCTCCTTTTCCAGA as the sequence, how does the sensor-assay potency score (higher = more potent) read?
The sensor-assay potency score (higher = more potent) was -1.16.
